About 7,900 targets were measured; listed, in parts, are those with a hit and a random draw of the rest. About 0.6% of all pairs of compound and target were hits. A number with no mark means an inactive call.
Key:
Test in all cases: log2 fold change, soluble protein after heating vs DMSO (PISA); higher = thermal stabilisation; K562 cells, 10 uM, 30 min; active = over 0.2 and 3.5 SD of the protein, either way, in both replicates (recomputed)
[1] = compound: COC1=CC=C(C=C1)CN2C=CC3=C2C=C(C=C3)C(=O)NO
Outline: (§1)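 Soluble protein was defined as the supernatant after 21,000xg for 90 min. It came from K562 cells at 2×10^6 cells/mL given 10 μM compound for 30 min, heated in aliquots for 3 min across 48°C-58°C, pooled, and extracted in PBS with 0.5% NP-40 at 4°C, and was quantified by TMTpro 16plex LC-MS/MS with equalised channel sums. Thermal stability against control samples, from duplicates, is reported as log2 fold change.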

filanesib = compound: CON(C)C(=O)N1N=C(c2cc(F)ccc2F)S[C@@]1(CCCN)c1ccccc1 [filanesib]
Outline: as §1

zotarolimus = compound: CO[C@H]1C[C@@H]2CC[C@@H](C)[C@@](O)(O2)C(=O)C(=O)N2CCCC[C@H]2C(=O)O[C@H]([C@H](C)C[C@@H]2CC[C@H](n3cnnn3)[C@H](OC)C2)CC(=O)[C@H](C)/C=C(\C)[C@@H](O)[C@@H](OC)C(=O)[C@H](C)C[C@H](C)/C=C/C=C/C=C/1C [zotarolimus]
Outline: as §1

idasanutlin = compound: COc1cc(C(=O)O)ccc1NC(=O)[C@@H]1N[C@@H](CC(C)(C)C)[C@](C#N)(c2ccc(Cl)cc2F)[C@H]1c1cccc(Cl)c1F [idasanutlin]
Outline: as §1

alisertib = compound: COc1cc(Nc2ncc3c(n2)-c2ccc(Cl)cc2C(c2c(F)cccc2OC)=NC3)ccc1C(=O)O [alisertib]
Outline: as §1

[2] = compound: COc1cc2nc(-c3cc(F)ccc3O)nc(N[C@@H]3CNC[C@H]3C(C)(C)O)c2cc1OC
Outline: as §1

gefitinib = compound: COc1cc2ncnc(Nc3ccc(F)c(Cl)c3)c2cc1OCCCN1CCOCC1 [gefitinib]
Outline: as §1

[3] = compound: COc1cccc2cc(-c3nc([C@H]4CC[C@H](C(=O)O)CC4)n4ncnc(N)c34)[nH]c12
Outline: as §1

lapatinib = compound: CS(=O)(=O)CCNCc1ccc(-c2ccc3ncnc(Nc4ccc(OCc5cccc(F)c5)c(Cl)c4)c3c2)o1 [lapatinib]
Outline: as §1

pictilisib = compound: CS(=O)(=O)N1CCN(Cc2cc3nc(-c4cccc5[nH]ncc45)nc(N4CCOCC4)c3s2)CC1 [pictilisib]
Outline: as §1

UniProt Q99807, sequence (Q99807 whole entry, looked up): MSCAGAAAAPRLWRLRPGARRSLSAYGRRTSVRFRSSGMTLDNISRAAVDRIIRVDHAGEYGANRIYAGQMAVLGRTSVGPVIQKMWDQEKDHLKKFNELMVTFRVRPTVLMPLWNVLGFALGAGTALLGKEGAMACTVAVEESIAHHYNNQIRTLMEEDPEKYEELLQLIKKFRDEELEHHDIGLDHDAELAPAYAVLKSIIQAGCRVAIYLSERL
UniProt Q96KA5, sequence (Q96KA5 whole entry, looked up): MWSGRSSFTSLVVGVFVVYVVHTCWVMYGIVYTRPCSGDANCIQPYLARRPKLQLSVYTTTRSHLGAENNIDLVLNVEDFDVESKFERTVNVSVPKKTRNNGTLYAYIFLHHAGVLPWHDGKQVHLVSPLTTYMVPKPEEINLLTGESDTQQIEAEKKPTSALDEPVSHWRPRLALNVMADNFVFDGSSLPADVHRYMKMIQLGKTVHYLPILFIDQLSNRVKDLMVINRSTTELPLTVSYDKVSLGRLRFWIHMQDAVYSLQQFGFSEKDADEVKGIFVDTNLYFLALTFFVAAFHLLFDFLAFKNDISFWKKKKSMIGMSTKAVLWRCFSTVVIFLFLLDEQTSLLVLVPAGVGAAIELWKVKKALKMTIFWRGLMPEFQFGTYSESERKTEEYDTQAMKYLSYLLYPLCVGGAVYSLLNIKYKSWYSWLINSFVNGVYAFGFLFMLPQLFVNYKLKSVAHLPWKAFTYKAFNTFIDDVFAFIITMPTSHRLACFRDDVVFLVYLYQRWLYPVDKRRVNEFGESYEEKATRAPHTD
UniProt Q10570, sequence (Q10570 whole entry, looked up): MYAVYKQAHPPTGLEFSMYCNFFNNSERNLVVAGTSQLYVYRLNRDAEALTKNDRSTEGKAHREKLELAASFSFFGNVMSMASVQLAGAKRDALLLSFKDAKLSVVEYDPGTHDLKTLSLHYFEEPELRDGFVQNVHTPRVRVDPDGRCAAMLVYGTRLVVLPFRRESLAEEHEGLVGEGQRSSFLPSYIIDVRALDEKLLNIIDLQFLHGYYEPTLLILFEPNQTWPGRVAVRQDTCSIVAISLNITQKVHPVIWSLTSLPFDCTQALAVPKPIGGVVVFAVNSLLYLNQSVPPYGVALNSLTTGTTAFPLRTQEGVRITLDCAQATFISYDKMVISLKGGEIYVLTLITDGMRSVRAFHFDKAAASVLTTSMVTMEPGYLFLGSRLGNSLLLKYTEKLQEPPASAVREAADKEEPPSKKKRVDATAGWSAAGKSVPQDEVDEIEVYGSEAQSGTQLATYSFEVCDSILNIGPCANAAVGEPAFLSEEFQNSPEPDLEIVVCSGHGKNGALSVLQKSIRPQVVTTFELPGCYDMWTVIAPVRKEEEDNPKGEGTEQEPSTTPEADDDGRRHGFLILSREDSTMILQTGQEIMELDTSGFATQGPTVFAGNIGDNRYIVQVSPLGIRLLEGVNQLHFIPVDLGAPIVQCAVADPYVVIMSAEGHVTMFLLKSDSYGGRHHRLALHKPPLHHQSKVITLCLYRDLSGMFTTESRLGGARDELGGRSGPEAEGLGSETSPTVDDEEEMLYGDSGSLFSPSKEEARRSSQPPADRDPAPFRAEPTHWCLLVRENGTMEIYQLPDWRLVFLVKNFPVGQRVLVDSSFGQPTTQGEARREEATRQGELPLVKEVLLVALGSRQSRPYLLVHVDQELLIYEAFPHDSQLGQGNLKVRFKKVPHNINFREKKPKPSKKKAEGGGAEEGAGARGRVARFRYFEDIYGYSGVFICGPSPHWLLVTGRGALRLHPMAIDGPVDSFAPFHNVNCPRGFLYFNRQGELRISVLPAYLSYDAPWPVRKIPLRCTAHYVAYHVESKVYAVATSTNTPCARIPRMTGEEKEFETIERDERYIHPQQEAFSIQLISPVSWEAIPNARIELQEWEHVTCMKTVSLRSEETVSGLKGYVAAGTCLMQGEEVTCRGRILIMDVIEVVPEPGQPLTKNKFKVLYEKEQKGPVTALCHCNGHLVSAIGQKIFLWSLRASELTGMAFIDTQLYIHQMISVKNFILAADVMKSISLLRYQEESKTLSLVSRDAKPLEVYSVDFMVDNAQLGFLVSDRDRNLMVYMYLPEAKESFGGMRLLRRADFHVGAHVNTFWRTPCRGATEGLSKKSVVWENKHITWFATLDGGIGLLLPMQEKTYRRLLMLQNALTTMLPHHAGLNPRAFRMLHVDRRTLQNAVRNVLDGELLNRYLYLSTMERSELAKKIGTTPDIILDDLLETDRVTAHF
UniProt Q9UIV1, sequence (Q9UIV1 whole entry, looked up): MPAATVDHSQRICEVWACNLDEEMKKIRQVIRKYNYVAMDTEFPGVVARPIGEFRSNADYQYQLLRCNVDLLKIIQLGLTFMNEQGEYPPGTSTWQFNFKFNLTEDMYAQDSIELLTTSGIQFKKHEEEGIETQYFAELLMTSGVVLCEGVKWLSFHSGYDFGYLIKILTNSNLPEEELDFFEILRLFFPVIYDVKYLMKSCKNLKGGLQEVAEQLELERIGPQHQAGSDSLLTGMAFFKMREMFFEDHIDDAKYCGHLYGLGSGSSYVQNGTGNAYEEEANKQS
UniProt Q99627, sequence (Q99627 whole entry, looked up): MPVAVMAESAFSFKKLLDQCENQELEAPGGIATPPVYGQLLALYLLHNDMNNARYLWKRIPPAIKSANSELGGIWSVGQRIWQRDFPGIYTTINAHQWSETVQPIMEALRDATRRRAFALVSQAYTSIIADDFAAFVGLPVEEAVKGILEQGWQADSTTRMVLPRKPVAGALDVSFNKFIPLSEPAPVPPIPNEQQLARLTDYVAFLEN
UniProt Q8WUX2, sequence (Q8WUX2 whole entry, looked up): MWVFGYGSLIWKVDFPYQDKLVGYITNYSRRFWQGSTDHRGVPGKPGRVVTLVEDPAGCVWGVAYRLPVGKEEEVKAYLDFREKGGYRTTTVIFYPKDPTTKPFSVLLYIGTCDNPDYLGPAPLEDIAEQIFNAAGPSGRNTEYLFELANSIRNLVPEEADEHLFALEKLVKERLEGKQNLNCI
UniProt P19397, sequence (P19397 whole entry, looked up): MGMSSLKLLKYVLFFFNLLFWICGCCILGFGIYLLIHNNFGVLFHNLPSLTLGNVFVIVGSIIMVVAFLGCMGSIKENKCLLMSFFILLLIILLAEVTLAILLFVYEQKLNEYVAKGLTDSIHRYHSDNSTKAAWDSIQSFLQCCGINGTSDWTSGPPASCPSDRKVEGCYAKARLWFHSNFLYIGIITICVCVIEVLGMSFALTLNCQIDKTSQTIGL
UniProt P48509, sequence (P48509 whole entry, looked up): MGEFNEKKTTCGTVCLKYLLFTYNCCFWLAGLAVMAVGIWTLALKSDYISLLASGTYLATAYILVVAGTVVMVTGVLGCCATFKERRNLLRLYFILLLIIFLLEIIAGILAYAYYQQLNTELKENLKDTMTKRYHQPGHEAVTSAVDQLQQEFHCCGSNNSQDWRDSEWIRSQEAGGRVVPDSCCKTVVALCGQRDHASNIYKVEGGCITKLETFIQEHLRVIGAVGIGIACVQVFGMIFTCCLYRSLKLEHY
UniProt P51946, sequence (P51946 whole entry, looked up): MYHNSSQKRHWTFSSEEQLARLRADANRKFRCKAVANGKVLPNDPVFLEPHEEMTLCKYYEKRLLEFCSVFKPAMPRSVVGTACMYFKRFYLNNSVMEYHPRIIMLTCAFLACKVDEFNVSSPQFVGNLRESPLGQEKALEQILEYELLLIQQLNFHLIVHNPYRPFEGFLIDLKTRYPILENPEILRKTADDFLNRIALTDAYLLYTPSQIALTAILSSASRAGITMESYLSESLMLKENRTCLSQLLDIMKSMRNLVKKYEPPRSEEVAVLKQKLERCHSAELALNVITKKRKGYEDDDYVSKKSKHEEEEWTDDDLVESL
UniProt O95628, sequence (O95628 whole entry, looked up): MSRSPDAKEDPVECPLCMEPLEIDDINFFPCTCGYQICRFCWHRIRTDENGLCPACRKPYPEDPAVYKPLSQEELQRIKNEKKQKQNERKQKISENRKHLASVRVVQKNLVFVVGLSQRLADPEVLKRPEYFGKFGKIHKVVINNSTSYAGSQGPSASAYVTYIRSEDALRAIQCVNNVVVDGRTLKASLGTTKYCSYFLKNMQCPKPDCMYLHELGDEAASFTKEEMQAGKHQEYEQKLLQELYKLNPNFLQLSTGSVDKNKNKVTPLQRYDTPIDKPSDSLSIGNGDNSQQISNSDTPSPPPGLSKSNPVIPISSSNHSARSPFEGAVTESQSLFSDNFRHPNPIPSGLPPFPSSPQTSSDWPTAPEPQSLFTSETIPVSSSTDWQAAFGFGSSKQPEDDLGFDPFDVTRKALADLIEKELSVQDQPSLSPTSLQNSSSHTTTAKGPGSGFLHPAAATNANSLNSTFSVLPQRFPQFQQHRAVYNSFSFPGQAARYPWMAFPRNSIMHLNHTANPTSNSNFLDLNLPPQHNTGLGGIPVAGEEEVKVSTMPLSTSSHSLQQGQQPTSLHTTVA
UniProt P16152, sequence (P16152 whole entry, looked up): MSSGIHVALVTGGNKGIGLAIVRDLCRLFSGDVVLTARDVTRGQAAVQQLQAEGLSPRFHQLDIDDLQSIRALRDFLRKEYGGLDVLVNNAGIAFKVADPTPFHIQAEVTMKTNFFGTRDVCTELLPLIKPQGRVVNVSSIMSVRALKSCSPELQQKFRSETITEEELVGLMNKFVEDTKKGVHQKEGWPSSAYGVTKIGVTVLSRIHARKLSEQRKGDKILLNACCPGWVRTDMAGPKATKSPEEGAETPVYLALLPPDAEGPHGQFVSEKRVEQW
UniProt P50750, sequence (P50750 whole entry, looked up): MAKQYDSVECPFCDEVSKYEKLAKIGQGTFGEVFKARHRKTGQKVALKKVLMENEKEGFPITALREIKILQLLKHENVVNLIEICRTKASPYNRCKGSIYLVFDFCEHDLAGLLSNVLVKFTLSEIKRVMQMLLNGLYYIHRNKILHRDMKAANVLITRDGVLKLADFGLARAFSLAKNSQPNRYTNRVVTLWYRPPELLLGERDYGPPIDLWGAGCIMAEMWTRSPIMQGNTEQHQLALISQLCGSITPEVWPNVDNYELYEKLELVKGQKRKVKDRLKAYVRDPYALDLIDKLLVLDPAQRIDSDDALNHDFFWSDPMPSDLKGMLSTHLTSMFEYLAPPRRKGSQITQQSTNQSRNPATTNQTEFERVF

Row | Target | log2 fold change [1] | log2 fold change (filanesib) | log2 fold change (zotarolimus) | log2 fold change (idasanutlin) | log2 fold change (alisertib) | log2 fold change [2] | log2 fold change (gefitinib) | log2 fold change [3] | log2 fold change (lapatinib) | log2 fold change (pictilisib)
1 | CDC42SE1 (UniProt Q9NRR8) | -0.011 | -0.049 | 0 | -0.093 | 0.003 | 0.036 | -0.025 | -0.168 | -0.088 | –
2 | CLPTM1L (UniProt Q96KA5) | -0.053 | -0.114 | -0.095 | -0.141 | -0.032 | -0.08 | -0.007 | 0.065 | -0.02 | –
3 | CCNH (UniProt P51946) | 0.043 | 0.005 | -0.044 | 0.018 | -0.011 | 0.026 | -0.03 | -0.002 | 0.023 | 0.007
4 | CCNK isoform 4 (UniProt O75909) | -0.067 | 0.177 | 0.163 | 0.061 | -0.013 | -0.021 | -0.014 | 0.024 | 0.066 | -0.033
5 | CLN5 (UniProt O75503) | 0.021 | -0.385 | 0.075 | 0.049 | 0.265 | -0.65 | -0.341 | 0.27 | -0.028 | –
6 | CLSPN (UniProt Q9HAW4) | -0.076 | 0.053 | -0.034 | 0.107 | 0.004 | -0.111 | -0.019 | -0.018 | 0.053 | –
7 | COCH (UniProt O43405) | -0.018 | 0.024 | -0.018 | 0.077 | -0.063 | -0.144 | 0.131 | -0.078 | 0.049 | 0.001
8 | CDK9 isoform 2 (UniProt P50750) | -0.103 | 0.154 | 0.015 | 0.114 | -0.093 | -0.182 | -0.031 | -0.067 | -0.055 | 0.014
9 | CD151 (UniProt P48509) | -0.045 | 0.108 | -0.048 | -0.12 | 0.075 | 0.111 | 0.001 | -0.024 | 0.012 | 0.116
10 | CNOT4 isoform 6 (UniProt O95628) | -0.057 | 0.017 | -0.023 | -0.001 | -0.036 | 0.037 | -0.007 | -0.012 | -0.008 | 0.036
11 | CERS2 (UniProt Q96G23) | -0.045 | -0.117 | -0.062 | -0.047 | -0.129 | -0.107 | -0.095 | -0.005 | -0.03 | -0.262 (active)
12 | CTBS (UniProt Q01459) | -0.006 | -0.038 | 0.002 | 0.018 | -0.032 | 0.026 | 0.01 | 0.055 | 0.004 | -0.068
13 | CD53 (UniProt P19397) | -0.1 | 0.025 | -0.022 | 0.084 | -0.04 | 0.154 | 0.053 | 0.102 | -0.208 | 0.276
14 | CASP2 (UniProt P42575) | 0.122 | -0.02 | 0.047 | -0.067 | -0.019 | -0.245 | -0.082 | 0.072 | -0.323 (active) | 0.069
15 | CDKN2AIP (UniProt Q9NXV6) | 0.059 | 0.024 | -0.029 | -0.033 | -0.091 | -0.007 | 0.038 | 0.054 | 0.042 | -0.025
16 | COQ7 (UniProt Q99807) | 0.001 | -0.098 | -0.081 | 0.026 | 0.115 | 0.011 | 0.055 | 0.031 | 0.042 | 0.074
17 | CBR1 (UniProt P16152) | 0 | -0.024 | 0.071 | -0.074 | -0.036 | 0.001 | -0.004 | 0.028 | 0.037 | -0.035
18 | CES2 isoform 4 (UniProt O00748) | -0.099 | 0.055 | 0.078 | 0.053 | 0.023 | -0.044 | 0.03 | -0.145 | 0.161 | 0.103
19 | CHAC2 (UniProt Q8WUX2) | -0.007 | -0.032 | 0.066 | -0.019 | 0.026 | -0.061 | -0.03 | 0.06 | 0.029 | 0.077
20 | CPSF6 isoform 2 (UniProt Q16630) | -0.03 | 0.036 | 0.016 | 0.034 | -0.046 | 0.063 | 0.023 | 0.025 | -0.016 | 0.055
21 | COX5A (UniProt P20674) | -0.1 | 0.015 | 0.054 | -0.012 | -0.13 | -0.092 | 0.067 | 0.084 | -0.108 | 0.108
22 | CNOT7 (UniProt Q9UIV1) | -0.032 | 0.012 | 0.018 | -0.008 | -0.011 | 0.233 | 0.134 | -0.067 | -0.036 | 0.001
23 | COX5B (UniProt P10606) | 0.012 | 0.212 | 0.094 | 0.019 | -0.103 | 0.004 | 0.011 | 0.015 | -0.038 | -0.04
24 | CPSF1 (UniProt Q10570) | -0.042 | 0.164 | 0.095 | 0.053 | -0.08 | 0.02 | -0.079 | 0.01 | 0.029 | -0.058
25 | CIT isoform 4 (UniProt O14578) | -0.099 | 0.055 | -0.003 | 0.027 | -0.036 | -0.228 (active) | -0.12 | -0.06 | 0.031 | -0.044
26 | CIZ1 (UniProt Q9ULV3) | 0.039 | 0.04 | -0.006 | 0.054 | -0.042 | -0.106 | -0.099 | 0.034 | 0.025 | 0.05
27 | COPS8 (UniProt Q99627) | 0.006 | 0.023 | 0.045 | -0.017 | 0.042 | -0.078 | -0.028 | 0.117 | -0.01 | -0.014
28 | CCNB1 (UniProt P14635) | -0.006 | -0.035 | -0.009 | 0.003 | -0.061 | 0.015 | -0.009 | 0.017 | -0.044 | 0.002
29 | CBS (UniProt P35520) | -0.225 (active) | -0.05 | 0.044 | 0.014 | -0.073 | 0.024 | 0.007 | 0.011 | -0.026 | 0.043
30 | COQ9 (UniProt O75208) | 0.02 | -0.113 | -0.017 | 0.166 | -0.038 | -0.013 | 0.025 | 0.045 | 0.043 | -0.041

From the supplement of paper PMC10849652
